The list is not random: actives were taken first. Their share in the collection is about 9.4%.
ELG1 DNA repair – qHTS screen for small molecules that inhibit ELG1-dependent DNA repair in human embryonic kidney (HEK293T) cells expressing luciferase-tagged ELG1 | HEK293T ELG1-luciferase reporter, luminescence, 16 h; DNA damage induced by 5-fluorouridine | 330,000 compounds, 2.3% hits | Potency, µM (series often up to 46.1 µM), for inactives: at the top dose activity change, negative = inhibition, hits mostly inhibitors | AID 504467, 2011; also: % is scaled to controls: 0 for no effect and ±100 for the full control effect; nearly all actives have a fitted effect of over 55% in size
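Overnight (16 hr) co-exposure of 2,000 cells/well to 5-fluorouridine and compound at 37 °C preceded detection. Luciferase was quantified via ONE-Glo luminescence; loss of signal denotes inhibition.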
Rab9 promoter act – qHTS Assay for Rab9 Promoter Activators; Huh7 Rab9 promoter-luciferase reporter, luminescence, 24 h; Potency, µM (top dose mostly 9.22 µM), without a hit: top-dose activation, negative = inhibition, hits mostly activators; 320,000 compounds, 2.8% hits; also: % of control where 0% means no effect; nearly all actives have a fitted effect of over 60% in size
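Using Huh7 cells stably transfected with Rab9 promoter–luciferase, compounds were incubated 24 h at 37 °C, 5% CO2; luciferase luminescence was read 10 min after reagent addition.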
NPC1 promoter act – qHTS Assay for NPC1 Promoter Activators | Huh7 NPC1 promoter luciferase reporter, 24 h | Potency, µM (series often up to 9.22 µM), without a hit: at the highest dose activation, usual class: activators | 320,000 compounds, 2.4% hits | AID 485313, 2010; also: % of control where 0% means no effect; nearly all actives have a fitted effect of over 60% in size
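Huh7 reporter cells (NPC1 promoter driving luciferase) are dosed with compound for 24 h at 37 °C, 5% CO2; luciferase detection reagent is then added and luminescence measured after 10 min at ambient temperature.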
FLuc counter – qHTS profiling assay for firefly luciferase inhibitor/activator using purifed enzyme and Km concentrations of substrates (counterscreen for miR-21 project); 360,000 compounds, 6.9% hits; Potency, µM (titrated, usually from 57.5 µM), without a hit: at the highest dose activity change, negative = inhibition, actives largely listed as inhibitors; purified FLuc, Km substrates, luminescence inhibition; AID 588342, 2011; Luciferin 4-monooxygenase (Photinus pyralis), P08659;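 also: plate controls were vehicle for no effect and reference inhibitor for full effect; nearly all actives have a fitted effect of over 55% in size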
Target sequence (P08659 whole entry, looked up): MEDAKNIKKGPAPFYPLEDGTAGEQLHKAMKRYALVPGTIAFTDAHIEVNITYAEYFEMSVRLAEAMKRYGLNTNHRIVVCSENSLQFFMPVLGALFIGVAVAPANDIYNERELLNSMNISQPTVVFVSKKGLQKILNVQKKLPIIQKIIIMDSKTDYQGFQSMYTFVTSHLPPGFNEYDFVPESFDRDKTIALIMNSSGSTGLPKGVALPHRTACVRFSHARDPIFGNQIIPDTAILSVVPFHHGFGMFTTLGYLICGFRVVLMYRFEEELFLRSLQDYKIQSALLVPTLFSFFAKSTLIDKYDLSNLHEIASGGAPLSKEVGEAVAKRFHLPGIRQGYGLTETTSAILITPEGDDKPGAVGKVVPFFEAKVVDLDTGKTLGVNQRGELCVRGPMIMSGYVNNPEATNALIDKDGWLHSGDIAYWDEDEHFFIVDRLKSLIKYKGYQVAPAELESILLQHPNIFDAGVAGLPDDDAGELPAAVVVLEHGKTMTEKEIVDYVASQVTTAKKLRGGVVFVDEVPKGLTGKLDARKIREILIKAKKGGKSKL
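Purified P. pyralis luciferase (10nM final) with 10uM D-luciferin and 10uM ATP (Km levels) in 50mM Tris acetate pH 7.5, 10mM Mg acetate, 0.01% Tween-20, 0.05% BSA; qHTS 6-point titration, ~60 µM downward; luminescence read.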
ELG1 genotoxic – qHTS screen for small molecules that induce genotoxicity in human embryonic kidney (HEK293T) cells expressing luciferase-tagged ELG1; Potency, µM (top dose mostly 46 µM), inactives show at the highest dose activity change, positive = activation, actives largely listed as activators; HEK293T ELG1-luciferase reporter, luminescence, 16 h; 330,000 compounds, 1.3% hits; also: % of control where 0% means no effect; nearly all actives have a fitted effect of over 60% in size
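Luminescence read-out: rising ELG1-luciferase signal, reflecting elevated ELG1 protein under genetic stress, flags genotoxic compounds. Cells were treated for 16 hr at 37 °C before ONE-Glo detection.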
SMN2 splice enh – qHTS Assay for Enhancers of SMN2 Splice Variant Expression; HEK293 SMN2-luciferase splicing reporter, luminescence, 30-36 h; 210,000 compounds, 2.8% hits; Potency, µM (titrated, usually from 46.1 µM), without a hit: top-dose activity change, positive = activation, hits mostly activators; also: % of control where 0% means no effect; nearly all actives have a fitted effect of over 55% in size
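HEK293 cells carry an SMN2 minigene-luciferase reporter in which exon 7 inclusion puts luciferase in frame. Cells were seeded at 2000 cells/well, attached for 10-12 hours, then exposed to compounds for 30-36 hours at 37C before ONE-Glo luminescence.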
* = called active by the depositor; ? = inconclusive; nt = no result given; [ ] = dose if it differs, or a comment. Calls follow the shape of the dose curve; as a rule, active = well fitted curve in the direction sought with a large enough effect; inconclusive = small, poorly fitted or top-dose-only effect, or another doubt; inactive = no such curve, though single readings can be large; an effect the other way counts as inactive or inconclusive. Potency is read from the fitted curve at half-maximal effect.

SMILES	ELG1 DNA repair	Rab9 promoter act	NPC1 promoter act	FLuc counter	ELG1 genotoxic	SMN2 splice enh
CCC(=O)Nc1cccc(-c2cn3ccccc3n2)c1	?	?	?	11µM*	12%	?
O=C(Cn1c(=O)oc2cc(S(=O)(=O)NCc3ccccc3)ccc21)N(CCO)Cc1ccccc1	nt	nt	nt	-1%	nt	nt
CCN(CCCNC(=O)c1cn(CC)c2ccc(S(=O)(=O)N(C)C)cc2c1=O)c1cccc(C)c1	23µM*	-4%	-9%	8%	-7%	-11%
Cc1ccccc1CCNC(=O)c1ccc2c(c1)nc1n2CCCCC1	nt	nt	nt	0.54µM*	nt	nt
COc1cc(-c2nc3cnccn3c2Nc2ccccc2)ccc1O	?	-7%	-7%	-9%	6%	14µM*
c1ccc(CSCc2nc3ccccc3[nH]2)cc1	?	2.5µM*	?	19µM*	?	?
N/C(=N\OC(=O)c1ccco1)c1cccnc1	?	-2%	7%	?	?	7%
COc1cc(C(=O)N2CCN(C(=O)COc3ccc4ccccc4c3)CC2)cc(OC)c1OC	-20%	1%	8%	11µM*	2%	-8%
COC(=O)c1cc2c(s1)CS(=O)C2 (stereo unspecified)	?	4µM*	2.5µM*	13µM*	?	?
COc1ccc(-c2cn3nc(SCC(=O)Nc4cccc(C)c4C)ccc3n2)cc1	nt	nt	nt	2.1µM*	nt	nt
COc1ccc2cc3cc(C(=O)Nc4ccccc4C)oc3nc2c1	nt	nt	nt	-7%	nt	11%
CCOC(=O)C(C)(C)[C@H](O)C(C)C	nt	nt	nt	nt	nt	-3%[9.22 µM]
O=C(O)c1ccccc1C(=O)Nc1cc2c(cc1Br)-c1ccccc1C2=O	nt	nt	nt	nt	nt	0%[9.22 µM]
Cc1ccccc1C(=O)Oc1cccc2c(O)cccc12	14%	7%	8%	?	-1%	nt
CC(C)CNC(=O)c1c(N)n(/N=C/c2cccnc2)c2nc3ccccc3nc12	-3%	-7%	-2%	1%	-1%	24%
O=C(Nc1ccc(C(F)(F)F)cc1)C1CCCN1S(=O)(=O)c1cccc2cccnc12 (stereo unspecified)	21µM*	-6%	0%	-5%	-9%	-33%
CN(C(=O)c1cnc(N2CCOCC2)c2ccccc12)c1ccccc1F	nt	nt	nt	0%	nt	nt
Cc1cc(C(=O)NC2CCC(C)CC2)c(C)o1 (stereo unspecified)	?	1.8µM*	1.4µM*	9.5µM*	5.2µM*	nt
CC(Cc1cccs1)NC(=O)Nc1ccccc1 (stereo unspecified)	?	19%	20%	?	6%	-12%
COc1ccc(N(CC(=O)Nc2ccc(C)c(C)c2)S(=O)(=O)c2ccc(C)cc2)cc1OC	nt	nt	nt	2%	nt	-1%
CCOC(=O)c1ccc(NC(=O)CC2C(=O)N(c3ccccc3)C(=O)N2C2CCCCC2)cc1 (stereo unspecified)	nt	nt	nt	4%	nt	14%
CCN(C(=O)CSc1nc2cc(C(=O)OC)ccc2c(=O)n1Cc1ccco1)c1cccc(C)c1	7.3µM*	-2%	-3%	-3%	-13%	-6%
Cc1ccc(C)c(OCc2nc3ccccc3[nH]2)c1	?	?	?	15µM*	16%	?
Cc1ccc(CN2CCC(CNC(=O)c3cc4ccc5cccnc5c4[nH]3)CC2)cc1	nt	nt	nt	-2%	nt	nt
C=CCNc1nc(NCc2ccccc2)c(C#N)c2c1CN(C)CC2	-23%	2%	-5%	1%	-3%	22µM*
SMILES	ELG1 DNA repair	Rab9 promoter act	NPC1 promoter act	FLuc counter	ELG1 genotoxic	SMN2 splice enh
c1ccc2[nH]c(SCc3cn4ccccc4n3)nc2c1	0%	?	?	?	?	nt
Cc1c(CC(=O)O)c(=O)oc2cc(OCc3ccc(F)cc3F)ccc12	0%	-2%	1%	17µM*	3%	nt
COc1ccc(C(=O)Nc2ccc(NC(=O)c3ccccn3)cn2)cc1	?	12%	24%	?	9%	nt
CN(c1cccc(NC(=O)COc2ccc(Cl)cc2Cl)c1)S(C)(=O)=O	?	?	29%	1.2µM*	8%	30%
COc1ccc(C(=O)/C=C/c2ccc(OC3CSC3)cc2)cc1OC	16%	-5%	-3%	?	6%	-90%
CCOC(=O)c1ccc(-c2ccc3c(c2)CCC3)nc1C	?	1µM*	1.6µM*	1.5µM*	3.7µM*	nt
CCOC(=O)c1ccc(NC(=O)c2cn(-c3ccccc3)nc2-c2ccc(C)cc2)cc1	nt	nt	nt	-6%	nt	8%
COc1ccc(-n2c(SCC(=O)Nc3ccc4c(c3)OCO4)nc3c([nH]c4ccccc43)c2=O)cc1	nt	nt	nt	4%	nt	nt
Cc1cccc(NC(=O)CN2C(=O)C(c3ccc(F)cc3)=NC23CCCCCC3)c1C	nt	nt	nt	-8%	nt	4%
CC[C@@H](C)[C@H](NC(=O)Cc1c(C)c2c(cc(C)c3c(C)coc32)oc1=O)C(=O)O	4%	-2%[1.84 µM]	-12%	?	2%	nt
O=C(O)Cn1c(COc2ccc(Cl)cc2)nc2ccccc21	-4%	2%	-2%	11µM*	0%	nt
COC(=O)N1CCC2(CCN(C(=O)Nc3ccc(OC)cc3)CC2)CC1	nt	nt	nt	nt	nt	-11%
CNS(=O)(=O)c1ccc2nc(NC(=O)c3ccc(N4C(=O)CCC4=O)cc3)sc2c1	27%	10%	0%	?	-1%	22%
COCCCn1c(SCC(=O)Nc2ccc(C)cc2)nc2ccccc2c1=O	?	18%	13%	24µM*	13%	nt
CNC(=S)N/N=C/c1ccc(N(C)C)cc1	?	2.8µM*	3.5µM*	?	?	nt
O=[N+]([O-])c1ccc(-c2cn(-c3ccccc3F)c(=S)[nH]2)cc1	?	1.4µM*	?	1%	10%	14%
O=C(O)c1ccc(S(=O)(=O)/N=C2\C=C(Nc3ccccc3F)C(=O)c3ccccc32)cc1	?	-4%	-30%	?	-24%	nt
COC(=O)c1cc2oc3ccccc3c2n1Cc1nc(-c2cccc(Cl)c2)oc1C	nt	nt	nt	-2%	nt	nt
CCOC(=O)c1cc2c(=O)c3ccccc3oc2nc1C	?	?	22%	6µM*	9.2µM*	nt
COc1ccc(NCc2nc3ccccc3n2CCOc2ccccc2)cc1	?	?	?	13µM*	21µM*	?
COc1ccc(-c2cc(C(=O)NC3CCCC3)no2)cc1OC	?	25%	?	-3%	7%	2%
COc1cccc(NC(=O)c2cn(C3CCCCC3)c(=O)c3c2c2ccccc2n3C)c1	nt	nt	nt	4%	nt	-24%

Source: PubChem BioAssay
